# Data reported in PubChem BioAssay (NCI).
# This is part of a sample that, as a whole, favours compounds with a hit. Of some 79,000 tested, about 15% had one in any assay. Unmarked numbers belong to inactive results. Calls of active or inactive are those of the source. No stated cut-off is given here; in the data, active means growth inhibition above about 70%; inactive means the rest.
# Experiment: NCI Yeast Anticancer Drug Screen. Data for the sgs1 strain (AID 173);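 further: 0% = growth of vehicle-only control cultures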
# Settings: S. cerevisiae sgs1 mutant, at 100.0 µM, stronger effect = higher value
# Method in brief: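 Each compound was added to cultures of the altered yeast strain. Growth was recorded, and inhibition was derived by comparison with vehicle controls.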
row,Compound,growth inhibition
1,CC/C(=C(\c1ccccc1)c1ccc(OCC[N+](C)(C)C)cc1)c1ccccc1,99% (active)
2,O=S(=O)(c1cccc(C(F)(F)F)c1)N1c2ccccc2-n2cccc2C1c1cccnc1 (stereo not given),89% (active)
3,Nc1ccc2c(c1)C(=O)c1c(F)cccc1-2,92% (active)
4,CN(C)/C(=N/C(=S)Nc1ccccc1)SCc1ccccc1,30%
5,CCN(CC)C(=S)N/N=C(\C)c1ccccc1O,98% (active)
6,CC(C)OC(=O)NNc1cc(Cl)ccc1Cl,54%
7,CC(C)CCC[C@@H](C)[C@H]1CC[C@H]2[C@@H]3CC[C@H]4C[C@H](N)CC[C@]4(C)[C@H]3CC[C@]12C,13%
8,O=C1c2ccccc2-c2ccc(N=Cc3ccccc3)cc21,86% (active)

# Experiment: NCI Yeast Anticancer Drug Screen. Data for the mlh1 rad18 strain (AID 175)
# Settings: S. cerevisiae mlh1 rad18 strain growth inhibition; at 5.0 µM (retest, dose inferred, filed as 0.5); stronger effect = higher value
# Method in brief: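 Genetically defined yeast (DNA repair-deficient) exposed to compounds; growth inhibition determined relative to vehicle.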
row,Compound,growth inhibition
1,COc1ccc2nc3cccc([N+](=O)[O-])c3c(NCCNCCN(C)C)c2c1,55%
2,Cc1cccc(/C=N/NC(=S)NC2CCCCC2)n1,-19%
3,COC(=O)C(=O)c1c(-c2ccc(Cl)c(Cl)c2)[nH]c2[nH]n(-c3ccccc3)c(=O)c2c1=O,-7%
4,c1ccc([P+](CCN2Cc3ccccc3C2)(c2ccccc2)c2ccccc2)cc1,71% (active)
5,Cc1cc(C)c2[s+]snc2c1,2%
6,CC(C)(Br)C(=O)/C=C/c1ccccc1,74% (active)
7,Cc1ccc(S(=O)(=O)NC(=O)C2C(=O)CC3(CCCCC3)CC2=O)cc1,42%
8,NC(=S)N1N=C2c3ccccc3CC[C@H]2[C@@H]1c1ccc(Cl)cc1,7%
9,O=[N+]([O-])/C=C/c1cc2ccc3ccccc3c2[nH]1,84% (active)
10,O=C1C(=C2CCCC2)CCC1CN1CCCCC1 (stereo not given),-29%
11,OC(CC(O)(C(F)(F)F)C(F)(F)F)c1ccc(C(O)CC(O)(C(F)(F)F)C(F)(F)F)cc1 (stereo not given),47%
12,COc1cc2c(cc1OC)[C@@H](Nc1ccc(C#N)cc1)C1COC(=O)[C@@H]1C2c1cc(OC)c(O)c(OC)c1 (stereo not given in full),9%
13,O=c1cccccc1[O-].O=c1cccccc1[O-].O=c1cccccc1[O-].[Eu+3],24%
14,O=C1c2ccccc2C(=O)c2sc(Nc3ccccc3Cl)nc21,96% (active)
15,NC(CCCCCCCCCCCCC(N)C(=O)c1ccccc1)C(=O)c1ccccc1 (stereo not given),-8%
16,CC1=C(C)C(=O)C2=C(OCCO2)C1=O,4%
17,c1ccc(-c2cc(C3CO3)c3ccccc3n2)cc1 (stereo not given),-17%
18,S=C1C(=Nc2ccccc2)N(c2ccccc2)/C(=N\c2ccccn2)N1c1ccccc1,76% (active)

row,Compound,growth inhibition
1,CCC(OC(C)=O)C1CC(C(C)C)CCC1C (stereo not given),-1%
2,CC(C)=CCc1c2c(c(O)c3c(=O)c(-c4ccc(O)c(O)c4)coc13)C=CC(C)(C)O2,43%
3,O=C(NC(N1CCN(c2cc3c(cc2F)c(=O)c(C(=O)O)cn3C2CC2)CC1)(C(F)(F)F)C(F)(F)F)c1ccccc1,-5%
4,Fc1cc(F)c(F)c(S)c1F,9%
5,COc1ccc2cc3c4cc5c(cc4cc[n+]3cc2c1OC)OCO5,63%
6,CCCCCCCCNCCCCCCCC,80% (active)
7,Nc1cc(Cl)ccc1Nc1ccccc1,62%
8,O=C(/C(=C/c1ccc(O)cc1)c1ccccc1)c1ccccc1,0%
9,O=Cc1ccccc1C=O,-23%
10,C1=CCN([B-](c2ccccc2)[C+]2CCCCC2)C=C1,0%
11,CC/C(=C(\c1ccccc1)c1ccc(OCC[N+](C)(C)C)cc1)c1ccccc1,27%
12,O=S(=O)(c1cccc(C(F)(F)F)c1)N1c2ccccc2-n2cccc2C1c1cccnc1 (stereo not given),34%
13,Nc1ccc2c(c1)C(=O)c1c(F)cccc1-2,-120%
14,CN(C)/C(=N/C(=S)Nc1ccccc1)SCc1ccccc1,-1%
15,CCN(CC)C(=S)N/N=C(\C)c1ccccc1O,-18%
16,CC(C)OC(=O)NNc1cc(Cl)ccc1Cl,57%
17,CC(C)CCC[C@@H](C)[C@H]1CC[C@H]2[C@@H]3CC[C@H]4C[C@H](N)CC[C@]4(C)[C@H]3CC[C@]12C,2%
18,O=C1c2ccccc2-c2ccc(N=Cc3ccccc3)cc21,-12%

# Same assay, conditions: S. cerevisiae mlh1 rad18 strain growth inhibition; at 50.0 µM (retest, dose inferred, filed as 5.0); stronger effect = higher value
row,Compound,growth inhibition
1,COc1ccc2nc3cccc([N+](=O)[O-])c3c(NCCNCCN(C)C)c2c1,96% (active)
2,Cc1cccc(/C=N/NC(=S)NC2CCCCC2)n1,55%
3,COC(=O)C(=O)c1c(-c2ccc(Cl)c(Cl)c2)[nH]c2[nH]n(-c3ccccc3)c(=O)c2c1=O,80% (active)
4,c1ccc([P+](CCN2Cc3ccccc3C2)(c2ccccc2)c2ccccc2)cc1,87% (active)
5,Cc1cc(C)c2[s+]snc2c1,34%
6,CC(C)(Br)C(=O)/C=C/c1ccccc1,95% (active)
7,Cc1ccc(S(=O)(=O)NC(=O)C2C(=O)CC3(CCCCC3)CC2=O)cc1,71% (active)
8,NC(=S)N1N=C2c3ccccc3CC[C@H]2[C@@H]1c1ccc(Cl)cc1,93% (active)
9,O=[N+]([O-])/C=C/c1cc2ccc3ccccc3c2[nH]1,94% (active)
10,O=C1C(=C2CCCC2)CCC1CN1CCCCC1 (stereo not given),83% (active)
11,OC(CC(O)(C(F)(F)F)C(F)(F)F)c1ccc(C(O)CC(O)(C(F)(F)F)C(F)(F)F)cc1 (stereo not given),99% (active)
12,COc1cc2c(cc1OC)[C@@H](Nc1ccc(C#N)cc1)C1COC(=O)[C@@H]1C2c1cc(OC)c(O)c(OC)c1 (stereo not given in full),94% (active)
13,O=c1cccccc1[O-].O=c1cccccc1[O-].O=c1cccccc1[O-].[Eu+3],24%
14,O=C1c2ccccc2C(=O)c2sc(Nc3ccccc3Cl)nc21,99% (active)
15,NC(CCCCCCCCCCCCC(N)C(=O)c1ccccc1)C(=O)c1ccccc1 (stereo not given),-13%
16,CC1=C(C)C(=O)C2=C(OCCO2)C1=O,50%
17,c1ccc(-c2cc(C3CO3)c3ccccc3n2)cc1 (stereo not given),69%
18,S=C1C(=Nc2ccccc2)N(c2ccccc2)/C(=N\c2ccccn2)N1c1ccccc1,97% (active)

row,Compound,growth inhibition
1,CCC(OC(C)=O)C1CC(C(C)C)CCC1C (stereo not given),19%
2,CC(C)=CCc1c2c(c(O)c3c(=O)c(-c4ccc(O)c(O)c4)coc13)C=CC(C)(C)O2,90% (active)
3,O=C(NC(N1CCN(c2cc3c(cc2F)c(=O)c(C(=O)O)cn3C2CC2)CC1)(C(F)(F)F)C(F)(F)F)c1ccccc1,80% (active)
4,Fc1cc(F)c(F)c(S)c1F,99% (active)
5,COc1ccc2cc3c4cc5c(cc4cc[n+]3cc2c1OC)OCO5,97% (active)
6,CCCCCCCCNCCCCCCCC,99% (active)
7,Nc1cc(Cl)ccc1Nc1ccccc1,99% (active)
8,O=C(/C(=C/c1ccc(O)cc1)c1ccccc1)c1ccccc1,98% (active)
9,O=Cc1ccccc1C=O,48%
10,C1=CCN([B-](c2ccccc2)[C+]2CCCCC2)C=C1,96% (active)
11,CC/C(=C(\c1ccccc1)c1ccc(OCC[N+](C)(C)C)cc1)c1ccccc1,27%
12,O=S(=O)(c1cccc(C(F)(F)F)c1)N1c2ccccc2-n2cccc2C1c1cccnc1 (stereo not given),96% (active)
13,Nc1ccc2c(c1)C(=O)c1c(F)cccc1-2,-30%
14,CN(C)/C(=N/C(=S)Nc1ccccc1)SCc1ccccc1,76% (active)
15,CCN(CC)C(=S)N/N=C(\C)c1ccccc1O,97% (active)
16,CC(C)OC(=O)NNc1cc(Cl)ccc1Cl,89% (active)
17,CC(C)CCC[C@@H](C)[C@H]1CC[C@H]2[C@@H]3CC[C@H]4C[C@H](N)CC[C@]4(C)[C@H]3CC[C@]12C,55%
18,O=C1c2ccccc2-c2ccc(N=Cc3ccccc3)cc21,46%
